Out of some 53,000 sequences screened, about 3,700 (7%) were called active. This is one part of a sample in which actives are shown more often than they occur.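 Rule for the calls: active = gene knockdowns whose robust z-score for IL-1 alpha signal is at least 2 or at most -2, so actives lie on both sides; inactive = the rest.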

In PubChem BioAssay AID1508600 (Functional Genomics Laboratory (NCATS/FGL), 2020) one finds z-score data, which are given here for 69 sequences.

The nature of this test: Components of the Cytosolic LPS Sensing Pathway: Gene Identification via Genome-wide siRNA Screen. Conditions: RAW264.7 macrophages, IL-1a HTRF, actives lie on both sides, screened at 100 nM (by protocol), cells primed 5 h with Pam3CSK4 first. The source says: Non-canonical inflammasome activation by cytosolic LPS is a critical component of the host response to Gram-negative bacterial infection, however we lack a comprehensive understanding of the cellular processes that control this pathway. Here we describe a genome-wide siRNA screen to identify genes regulating the mouse macrophage IL-1 alpha response to cytosolic LPS.
RAW264.7 cells were maintained in complete DMEM media, comprising DMEM with 4.5 g/L glucose, 10% FBS (Gemini Bio-Products, West Sacramento, CA), 2 mM Glutamine (Lonza) and 20 mM HEPES (Lonza), hereafter complete DMEM.
The RNAi screen was conducted in 384-well format using the Ambion Silencer Mouse Genome siRNA Library (#4391425), which consists of three unique, nonoverlapping, nonpooled siRNAs for each of 17,000 gene targets. siRNA reagents ([…]) were stamped into 384-well white flat-bottom microplates (Corning, 3570) using a Velocity11 VPrep liquid handling system (Agilent) integrated into a BioCel robotic platform (Agilent) in columns 1-22, leaving columns 23-24 empty for negative (Ambion, Negative control #1) and positive (mouse Casp4) controls, respectively. The median value of each plate's negative control column was used to normalize sample wells, and the positive control was used to assess transfection efficiency and assay performance.
Lipofectamine RNAiMAX Transfection Reagent ([…]; Invitrogen) was added in […] serum-free, antibiotic-free media to plate wells using a Thermo Scientific Matrix WellMate and Microplate Stacker. Plates were incubated for 45 min at room temperature to allow for the sufficient formation of siRNA-lipid complexes. Cells were seeded at a density of 1x10^4 cells per well in 20 microL media containing 20% (vol/vol) FBS without antibiotics. The final concentration of siRNA in each well was 100 nM. Cells were cultured for 48h at 37 degrees C in 5% CO2 before addition of […] of TLR ligand Pam3CSK4 for 5 hours. The medium was then removed, replaced with […] growth media and cell were transfected with […] of LipidA and TransIT-TKO (Mirus) for 24 hour. At the end of the LipidA treatment, […] of supernatant was transferred to a 384 Greiner Bio-one non-binding low volume plate and […] of IL-1a HTRF reagent (Cisbio, 62MIL1APEH) was added and incubated at room temperature overnight. The plates were read on an EnVision plate reader (PerkinElmer). Cell viability was measured by adding 20ul Cell Titer Glo to the original plate and running a luminescence read on the EnVision. The quantified IL-1a signal for each siRNA gene-targeted well was divided by the median of the negative control wells and multiplied by 100 to achieve a negative control normalized value for each well/siRNA. This normalized value was then used to generate a robust z-score by first taking the log of each value and then by subtracting the median and dividing by the […].
(TR-FRET usually uses a lanthanide donor and a delayed reading to cut background.)
Take GGCCAACUGGAGAUAGAUATT against Tamm41: the z-score is 1.19 (inactive).
Take GGUUUGAGUGGAAAAUUCATT against Csn1s2b: the z-score is 0.904 (inactive).
The result for GGACACUUUACAGUGAUUGTT against Skint4 reads 1.1 (inactive); that for GGAUAAGAAGCGAUUUGAATT against Rcn2, -0.294 (inactive); that for GGUGGAGGUGUGAUGGAUUTT against Slamf1, 5.09 (active).
For the sequence GAUGCUCUCUGCUCUGAGATT against C030016D13Rik, the z-score is -0.0555 (inactive).
Take GGAAGAUCUACAUCGUGGGTT against Klhl26: the z-score is 0.341 (inactive).
The result for ACCCUUUUGUUUACACUCUTT against Olfr763 reads -0.76 (inactive).
Then CCAGAAUUGAACUUCAAGUTT against 2610008E11Rik, with -0.00302 (inactive); and CGCAGACAACAAAGUAGAATT against Sars, with 0.738 (inactive).
Then “GGACACAGCAAGGAAGAAATT against Mad2l1bp”, with 0.335 (inactive); and CCAGUGCAGGACCUCAUUUTT against Sod1, with -2.06 (active).
On to GCGAGCCAAGUUUGAACUUTT against Elovl6, for which the z-score is 1.42 (inactive).
Then GCUCCGUAAGAAGUCUCGUTT against Dhx16, with -0.676 (inactive).
The result for GCAAGUAGAAACCCUUAAUTT against Scara5 reads -0.0354 (inactive).
Then CGAAAUCUUUUCUAACCACTT against Drd4, with 6.59 (active); and CCUUAUAACUCUUACGUUUTT against Naa50, with -0.169 (inactive).
In the case of CGUAGUGUUCUGUGUUUAUTT against Mif, the z-score was 1.36 (inactive).
For the sequence GGCGAAGGGCAAGAAUAAATT against Hes1, the z-score is 2.16 (active).
The result for GGCCAAACAACUGGUGAAGTT against Nelfe reads -0.832 (inactive); that for GGUGACUUGGAAGAGCCCATT against Il1rapl2, -0.637 (inactive); that for CCACAUGCCAAAAUAAUACTT against Oxr1, -0.771 (inactive).
Consider CCACGUGAAGGAGAGAUGATT against Mob2, for which the z-score was 1.39 (inactive).
GGCUGGGAAUUUUACAGUATT against Gpr3: the z-score is 3.98 (active).
As for GGUUCCCAAAGUAGAAGCATT against Dkkl1, the z-score is -0.231 (inactive).
The result for GGUGAACUUGAGGUCACACTT against Angpt4 reads 0.134 (inactive); that for GCACUGCAACACUUGGUCCTT against Lcn12, -0.99 (inactive); that for GCUUUGGUUGCUAACCCAATT against Slc45a2, 0.407 (inactive).
Then CCGAUUUAACUGAAUUUGCTT against Acaa2, with 0.342 (inactive); and GGACCAUGCUCCCUACUUATT against Prss37, with 0.386 (inactive); and GCCUUUGGAAGUUCAGAACTT against Rnf216, with -1.07 (inactive).
The result for CCUUAAUUGGGUUGAAUUCTT against Olfr878 reads 2.44 (active); that for GGAUGCAGAAGAUUUUGUGTT against Ptprcap, -0.704 (inactive); that for GCCGAGCUUUUGUGAGUAUTT against Rhobtb2, 0.247 (inactive).
As to GCUACUGCACAAAGUUACGTT against Ankrd36, the z-score was -0.0351 (inactive).
Then GGGUAGGUAUCAAAAUAAUTT against 6030452D12Rik, with 0.172 (inactive); and UCUACAGGACUAUUAGAUUTT against Wnt6, with 0.563 (inactive).
Consider GGUUAGAAAACAAUAUCAGTT against 9530053A07Rik, for which the z-score was 0.88 (inactive).
The result for GGAAGGUUUGUUUUGUUUGTT against Slc24a3 reads 0.0291 (inactive); that for GCCUAAGCCCUUAAAGCGUTT against Lrrc41, 0.643 (inactive).
The result for GCACAUCGGCCUUAAGUCATT against Supt4a reads -0.833 (inactive).
The result for CGGGACAUUCGUGAUCUUATT against Tmem114 reads -2.38 (active).
As for GGAGUGGACUCACGUCUAATT against Med23, the z-score is 0.717 (inactive).
As to GGUUUGAUGACAAAUACACTT against Spcs2, the z-score was 1.6 (inactive).
Regarding GGAUUCGCCUUUUCUACCGTT against Hoxb2, the z-score is 0.929 (inactive).
The result for GGGACAUUAAUAAACCUGATT against Omg reads -0.269 (inactive).
Then GGUGCCAAUCAUUGUUAUGTT against Kcnv1, with 1.73 (inactive); and GCUCUUGAAAUUUCACUCUTT against Ide, with 2.1 (active).
For GCUACAGUUUGUGGGUGACTT against Zmynd15, the z-score is 0.11 (inactive).
On to GCCAUUUCUUAUCAAGUGGTT against Laptm4a, for which the z-score was -2.63 (active).
Turning to GGUUUUUAAGGGAAGGCCCTT against Ntmt1, the z-score was 0.284 (inactive).
With GCAGUUAUCCGUAUUUAAATT against Ctnnbl1, the z-score was 1.18 (inactive).
For GGGAUGGAGGAGGAGCUUATT against Bad, the z-score is 0.86 (inactive).
The result for GGAAGAAUCCACUUUGAACTT against Chil4 reads 0.048 (inactive).
On to GGCAGAAAGCAAAAUGUUUTT against Gata3, for which the z-score is -4.28 (active).
The result for GGAAAAUGUUGAAGUGGAATT against Ndufa5 reads -0.805 (inactive).
The result for GGAAGCUCUUCAACUCUACTT against Vps4b reads 2.06 (active).
Take GGAAUCGGUACUCUUCCACTT against Tcerg1l: the z-score was 0.26 (inactive).
The result for GGGAAAACCAUACAAAAUATT against Olfr228 reads -0.525 (inactive).
The result for CCCUUUACAUUACUCUAGCTT against Olfr715 reads 0.141 (inactive); that for CCACCAUCAUGAGAGAGGATT against Olfr350, 0.00462 (inactive); that for GGGUCCUCUGAAAGUUACCTT against Fndc5, 0.497 (inactive).
The result for GGUGUCACGACAAACAUUCTT against Fam83h reads -1.6 (inactive).
Turning to CCACAUCCUGACUACUACATT against Sumo2, the z-score is -1.14 (inactive).
Then CCUGAAGAAAGAAUCCCUATT against Nobox, with 0.241 (inactive).
The result for CCUUACUCAAGAUCCUGCUTT against Olfr1243 reads -0.23 (inactive); that for GGGACCAGAGGAAACAGAATT against Tnfsf13b, -2.21 (active); that for CAAUAACACUGGUGCCGACTT against Adam34l, 1.73 (inactive).
For the sequence GCAGUGUAUUGGUAAUCAATT against Olfr630, the z-score is 1.44 (inactive).
